The record followed here is PubChem BioAssay AID456 (Sanford-Burnham Center for Chemical Genomics, 2006).

About 25 (0.2%) of roughly 10,000 compounds were called active.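 Rule for the calls: active = top tenth filtered wells with inhibition above zero that passed visual or statistical confirmation; inactive = the rest, including hits rejected on review.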 Many of the other results were omitted from the sample, so actives are more common in it than they were. Measured potencies and affinities stand elsewhere.

This experiment is described as follows: inhibitors of TNFa-induced VCAM-1 surface display, imaging, high-content imaging, pooled HUVEC, TNFa stimulus (AID 456).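 For inhibition: VCAM-1 immunofluorescence minus red nonspecific channel after plate median normalization.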 As to conditions: HUVEC TNFa-induced VCAM-1 surface expression, immunofluorescence imaging;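 compounds screened at 5 µM final in the well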.
`Cc1n[nH]c(C)c1S(=O)(=O)N1CCCCCC1`: the inhibition result is “inactive”.

In the case of `COc1ccc(C(N)=O)cc1N`, the inhibition entry was “inactive”.

Regarding `Cc1ccc2cc(C(c3nnnn3C3CCCC3)N3CCN(c4ccc(F)cc4)CC3)c(=O)[nH]c2c1` (configuration not stated), the inhibition entry is “inactive”.

As for `COc1ccc(NC(=O)CN(c2cc(C)cc(C)c2)S(=O)(=O)c2c(C)noc2C)cc1OC`, the inhibition entry is “inactive”.

`Cc1ccc2nc(C(F)(F)F)c(C#N)c(N)c2c1`: the inhibition was 74.6% (active).

For `Cc1ccc(-c2ccc(=O)n(CC(=O)NCCCN3CCCCC3C)n2)cc1` (configuration not stated), the inhibition entry is “inactive”.

Consider `COc1cccc(NC(=O)CN2CCN(c3ccccc3F)CC2)c1`, for which the inhibition result is “inactive”.

For the compound `COc1ccccc1-c1noc(-c2ccco2)n1`, the inhibition result was “inactive”.

`CC(=O)OCC(=O)[C@@]1(O)[C@H](C)C[C@H]2[C@@H]3CCC4=CC(=O)C=C[C@]4(C)[C@@]3(F)[C@@H](O)C[C@@]21C`: the inhibition result was “inactive”.

Regarding `O=C(NCc1ccccc1)C1CCCN1S(=O)(=O)c1cccc2cccnc12` (configuration not stated), the inhibition entry was “inactive”.

On to `CCn1c(CSc2nc(C)cc(C)n2)nnc1SCC(=O)Nc1ccccc1`, for which the inhibition result was “inactive”.

In the case of `COc1ccc(S(=O)(=O)NCC(=O)N(CC(=O)NCC2CCCO2)c2ccccc2C)cc1` (configuration not stated), the inhibition entry is “inactive”.

For the compound `CN(C)CCCN1c2ccccc2Sc2ccccc21`, the inhibition entry is “inactive”.

Consider `Cc1ccccc1-c1nc(CN2CCC(C(=O)N3CCC(C(N)=O)CC3)CC2)c(C)o1`, for which the inhibition entry is “inactive”.

`COc1cc2c(cc1OC)C(c1cccnc1)CC(=O)N2` (configuration not stated): the inhibition entry was “inactive”.

For `CCOCCCNC(=O)C1CCCN(S(=O)(=O)CC)C1` (configuration not stated), the inhibition entry was “inactive”.

On to `CCOC(=O)C1CCCN(C(=O)CNS(=O)(=O)c2ccc(Br)s2)C1` (configuration not stated), for which the inhibition entry was “inactive”.

With `COc1ccccc1C(=O)Nc1ccc(S(=O)(=O)N2CCCC2)cc1`, the inhibition entry is “inactive”.

For `CC(=O)Nc1nc(C)c(-c2csc(Nc3ccc(O)cc3)n2)s1`, the inhibition entry is “inactive”.

For the compound `CS(=O)(=O)N1CCN(c2ccccc2NC(=O)c2cccs2)CC1`, the inhibition entry was “inactive”.

For the compound `CC1CCc2nn(CC(=O)NCc3ccc4c(c3)OCO4)cc2C1` (configuration not stated), the inhibition result was “inactive”.

On to `O=C(c1cnn2c1NC(c1ccco1)CC2C(F)(F)F)N1CCN(c2cccc(Cl)c2)CC1` (configuration not stated), for which the inhibition entry is “inactive”.

Regarding `CCOC(=O)c1ccc(NC(=O)CSCc2ccco2)cc1`, the inhibition entry is “inactive”.

Regarding `C=C(Cl)COC(=O)[C@H]1C2C=CC(C2)C1C(=O)O` (some centres not stated), the inhibition result was “inactive”.

Regarding `Cc1cnc(C(=O)Nc2ccc(N3CCOCC3)cc2)cn1`, the inhibition entry is “inactive”.

Regarding `O=C(CCn1c(=O)oc2ccccc21)NCCN1CCOCC1`, the inhibition entry is “inactive”.

On to `Cc1c(NC(=O)Cn2nc(C(=O)O)c3ccccc3c2=O)c(=O)n(-c2ccccc2)n1C`, for which the inhibition result was “inactive”.

On to `CC1CC(C)CN(Cc2nc3c(c(=O)n(C)c(=O)n3C)n2Cc2ccccc2Cl)C1` (configuration not stated), for which the inhibition result is “inactive”.

As for `Cn1c(=O)c2c(nc(SCCCC#N)n2Cc2c(F)cccc2Cl)n(C)c1=O`, the inhibition is 72.9% (active).

For `COc1cc(CNc2ccc(N3CCOCC3)c(C(=O)O)c2)ccc1OCC(N)=O`, the inhibition entry is “inactive”.

`COc1cc(NS(=O)(=O)N2CCCC2)cc(OC)c1OC`: the inhibition result was “inactive”.

Take `O=C(Nc1ccccc1N1CCN(C(=O)c2ccc(Cl)cc2)CC1)c1cc2ccccc2o1`: the inhibition result was “inactive”.

`Cc1cccc(N2CCN(C(=O)CCn3c(=S)[nH]c4cc5c(cc4c3=O)OCO5)CC2C)c1` (configuration not stated): the inhibition entry was “inactive”.

Consider `Cc1cc2cc(CN(CC3CCCO3)C(=O)c3cnccn3)c(=O)[nH]c2cc1C` (configuration not stated), for which the inhibition entry was “inactive”.

For the compound `O=S(=O)(c1ccc2ccccc2c1)N1CCCCC1`, the inhibition entry was “inactive”.

For the compound `Cn1c(=O)c2c(nc(SCCCO)n2Cc2ccccc2Cl)n(C)c1=O`, the inhibition entry was “inactive”.

With `Cc1cc(=O)n2[nH]c(-c3ccc(Cl)cc3)cc2n1`, the inhibition entry is “inactive”.

As for `Cc1cc(C)n(C(=O)C23CC4CC(CC(C4)C2)C3)n1`, the inhibition entry is “inactive”.

`O=C(CC(SCCO)c1ccc2c(c1)OCO2)c1ccco1` (configuration not stated): the inhibition entry was “inactive”.

`COc1ccc(Br)cc1S(=O)(=O)N1CCOCC1`: the inhibition result was “inactive”.

Consider `Cc1ccc(Cc2c(C)nc3c(C(=O)O)cnn3c2C)cc1`, for which the inhibition entry was “inactive”.

For `O=C(NCCC1=CCCCC1)C1CC(=O)N(C2CCCCCC2)C1` (configuration not stated), the inhibition result is “inactive”.

In the case of `Cc1cc(NS(=O)(=O)c2ccc(NC(=O)C(C)N3C(=O)c4ccccc4C3=O)cc2)nc(C)n1` (configuration not stated), the inhibition result is “inactive”.

`COc1ccccc1N1CCN(C(=O)c2cc(C3CC3)on2)CC1`: the inhibition result was “inactive”.

Regarding `COC(=O)c1ccccc1NC(=O)CSc1nc2c(c(=O)n(C)c(=O)n2C)n1C`, the inhibition entry is “inactive”.

`COc1ccc(C)cc1-n1c(N)c(C#N)c(C#N)c1-c1ccc(OC)c(OC)c1OC`: the inhibition was 77% (active).

For `Cc1ccc(N2CCN(C(=S)c3ccc(N(C)C)cc3)CC2)cc1`, the inhibition entry is “inactive”.

Take `COc1ccc2cc(C(c3nnnn3C(C)(C)C)N3CCc4ccccc4C3)c(=O)[nH]c2c1` (configuration not stated): the inhibition entry is “inactive”.

As for `CCOc1ccc(-c2cc(C(=O)N3CCN(c4ccccn4)CC3)c3ccccc3n2)cc1`, the inhibition entry was “inactive”.

In the case of `Cc1ccc(Nc2nc(N)nc(CN3CCN(Cc4ccc5c(c4)OCO5)CC3)n2)cc1`, the inhibition result is “inactive”.

In the case of `CCOc1ccc(N(CC(=O)NC2CCCC2)S(=O)(=O)c2c(C)[nH]c(=O)[nH]c2=O)cc1`, the inhibition result was “inactive”.

Turning to `O=C(CC1Oc2ccccc2NC1=O)NCCCN1CCOCC1` (configuration not stated), the inhibition entry was “inactive”.

For the compound `CCOC(=O)Cn1nc(-c2ccc(Cl)cc2)cc1N`, the inhibition entry is “inactive”.

Regarding `Cc1cn2c(-c3ccncc3)nnc2s1`, the inhibition result was “inactive”.

On to `CCOC(=O)c1c(NC(=O)CSc2nnc(-c3cccnc3)o2)sc(C)c1C`, for which the inhibition entry was “inactive”.

With `CCCC(=O)O[C@]1(C(=O)CCl)[C@@H](C)C[C@H]2[C@@H]3CCC4=CC(=O)C=C[C@]4(C)[C@@]3(F)C(=O)C[C@@]21C`, the inhibition result was “inactive”.

Turning to `CC(C(=O)N1c2ccc(F)cc2CCC1C)N1C(=O)c2ccccc2C1=O` (configuration not stated), the inhibition entry is “inactive”.

Turning to `N#Cc1c2n(c(=O)[nH]c1=O)CCCCC2`, the inhibition entry was “inactive”.

Consider `CCCCn1cnc2c(c1=O)c1nc3ccccc3nc1n2Cc1ccc2c(c1)OCO2`, for which the inhibition entry is “inactive”.

In the case of `O=C(CN(Cc1ccc(F)cc1)C(=O)Cn1nnc2ccccc21)NCC1CCCO1` (configuration not stated), the inhibition entry is “inactive”.

Regarding `CCOC(=O)Cc1nnc(NC(=O)c2ccccc2OCC)s1`, the inhibition result was “inactive”.

For the compound `COc1cc2c(C)nc(C)c(C#N)c2cc1OC`, the inhibition result was “inactive”.

In the case of `CC(C)n1c(=NC(=O)c2ccco2)c(C#N)cc2c(=O)n3ccccc3cc21`, the inhibition is 78.9% (active).

In the case of `COC(=O)CCN(C(=O)c1ccc2c(c1)OCO2)c1ccccn1`, the inhibition entry was “inactive”.

As to `CC1Cc2ccccc2N1C(=O)CSc1nnc2n1C(C)(C)Cc1ccccc1-2` (configuration not stated), the inhibition result was “inactive”.

With `CCN(CC(=O)Nc1ccc(S(N)(=O)=O)cc1)S(=O)(=O)c1cc(C)ccc1OC`, the inhibition entry is “inactive”.

On to `COC(=O)c1cc(Oc2ccc(C(=O)OC)cc2N)cc(C(=O)OC)c1`, for which the inhibition entry was “inactive”.

For the compound `COc1ccc(OC)c(NC(=O)CS(=O)(=O)c2ccccc2)c1`, the inhibition entry was “inactive”.

For the compound `CN(C)S(=O)(=O)c1ccc(Oc2ccc(S(=O)(=O)N(C)C)cc2)cc1`, the inhibition entry was “inactive”.

In the case of `O=C(Nc1ccc(N2CCOCC2)c(Cl)c1)c1ccc(Br)o1`, the inhibition result is “inactive”.

Take `CCOC(=O)c1cc2c(=O)n3ccccc3nc2n(CC(C)C)c1=NC(=O)c1ccco1`: the inhibition entry was “inactive”.

As for `CNCCCN1c2ccccc2CCc2ccccc21`, the inhibition result is “inactive”.

`O=S(=O)(NCCCCCNS(=O)(=O)c1ccccc1)c1ccccc1`: the inhibition entry was “inactive”.

Turning to `CCCCC(=NCCO)C1=C(O)C(C(=O)OC)C(C)(C)CC1=O` (configuration not stated), the inhibition entry was “inactive”.

With `O=C(NCCN1CCOCC1)C1CC(=O)N(c2ccc(F)c(Cl)c2)C1` (configuration not stated), the inhibition result was “inactive”.

As to `Cn1c(=O)cc(OCCCC(=O)N2CCCCC2)c2ccccc21`, the inhibition is 102% (inactive).

In the case of `CCN(CC)CCn1c(=N)n(CCO)c2ccccc21`, the inhibition result is “inactive”.

As for `CCOc1ccc(-n2cc(C(=O)Nc3cccc(C)n3)c3cc(OC)c(OC)cc3c2=O)cc1`, the inhibition result was “inactive”.

Turning to `Cc1cc(Br)c(S(=O)(=O)n2nnc3ccccc32)cc1C`, the inhibition result is “inactive”.

In the case of `CCCN1CCN(CCCNC(=O)Cn2nc(-c3ccc(Cl)cc3)ccc2=O)CC1`, the inhibition entry was “inactive”.

On to `CCOc1ccc2ccccc2c1C(=O)N1CCN(c2ccccc2)CC1`, for which the inhibition result is “inactive”.

With `O=S1(=O)C=C(Sc2nnc(-c3ccccc3)o2)c2ccccc21`, the inhibition entry was “inactive”.

With `CC(=O)OCC(=O)[C@H]1CC[C@H]2[C@@H]3CCC4=CC(=O)CC[C@]4(C)[C@H]3CC[C@]12C`, the inhibition was 78.2% (active).

For the compound `C[C@]12CC[C@H]3[C@@H](CCC4=CC(=O)CC[C@@]43C)[C@@H]1CC[C@@H]2C(=O)CO`, the inhibition is 72.2% (inactive).

`COC(=O)c1cn(C(=O)c2ccc(Br)o2)c2ccccc12`: the inhibition entry was “inactive”.

In the case of `Cc1nnc(NC(=O)c2ccccc2F)s1`, the inhibition result is “inactive”.

For `Cc1cc(NCCN2CCOCC2)n2nc(C)c(-c3ccccc3)c2n1`, the inhibition entry was “inactive”.

In the case of `CC(=O)Nc1ccc(Cc2ccncc2)cc1`, the inhibition result was “inactive”.

In the case of `CC(=O)[C@H]1CC[C@H]2[C@@H]3CCC4=CC(=O)CC[C@]4(C)[C@H]3CC[C@]12C`, the inhibition was 87.1% (inactive).

`CCOC(=O)c1ccccc1NC1c2ccccc2C(=O)N1C1CCN(C(=O)OCC)CC1` (configuration not stated): the inhibition entry is “inactive”.

`Cc1ccc2c(c1)NC(=O)C(CC(=O)NC1CCCCC1C)O2` (configuration not stated): the inhibition result was “inactive”.

For the compound `CCOC(=O)c1sc(NS(=O)(=O)c2ccc(NC(C)=O)cc2)nc1C`, the inhibition entry is “inactive”.

`Nc1nc(CN2CCOCC2)cs1`: the inhibition result was “inactive”.

On to `O=S(=O)(Nc1ccccn1)c1ccc(Oc2ccccc2)cc1`, for which the inhibition entry is “inactive”.

For `CCOC(=O)N1CCC(N2C(=O)c3ccccc3C2Nc2ccccc2C)CC1` (configuration not stated), the inhibition result is “inactive”.

Take `COc1ccc(OCC(=O)N2CCN(C(=O)COc3ccc(Br)cc3)CC2)cc1`: the inhibition entry is “inactive”.

Take `Nc1cc(N)cc(-c2nc3ccccc3o2)c1`: the inhibition entry was “inactive”.

Take `Cc1cccn2c(=O)c3cc(C#N)c(=NC(=O)c4ccncc4)n(Cc4ccco4)c3nc12`: the inhibition entry is “inactive”.

As to `COc1ccc(N2CCN(Cc3nc(-c4ccc(Cl)cc4Cl)no3)CC2)cc1`, the inhibition entry was “inactive”.

Regarding `Cc1ccc(CCSCC(=O)O)cn1`, the inhibition result is “inactive”.

Consider `CC1Oc2ccccc2N(CC(=O)N(Cc2ccccc2)Cc2ccccn2)C1=O` (configuration not stated), for which the inhibition entry was “inactive”.

For the compound `CCOC(=O)c1sc(Nc2nc3c(OC)cccc3s2)nc1C`, the inhibition entry is “inactive”.

Regarding `COc1ccc2ccccc2c1CN1CCN(C)CC1`, the inhibition entry is “inactive”.

With `CCC(C)(C)n1nnnc1C(c1ccc(OC)c(OC)c1)N1CCN(c2ccccc2)CC1` (configuration not stated), the inhibition result was “inactive”.

As for `CC(C)(C)OC(=O)N1CCC(C(=O)N2CCCCCC2)CC1`, the inhibition entry is “inactive”.

On to `CCOC(=O)CN1CC23C=CC(O2)C(C(=O)Nc2ccc(OCC)cc2)C3C1=O` (configuration not stated), for which the inhibition result was “inactive”.

In the case of `O=C(COC(=O)c1ccc(S(=O)(=O)Nc2ccccc2)cc1)NCCN1C(=O)CSC1=O`, the inhibition entry is “inactive”.
